This is an account of results in PubChem BioAssay (NCATS).

Holding throughout (assay): qHTS profiling for inhibitors of Plasmodium falciparum proliferation (AID 504749); further: nearly all actives have a fitted effect of over 60% in size
What all share (settings): P. falciparum in erythrocytes, SYBR Green DNA, 72 h; series mostly up to 28.7 µM
Background: Quantitative high-throughput screening tests each substance at several concentrations.

One experiment concerns Dd2. Summed up:
(§1)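 P. falciparum-infected erythrocytes (0.3% parasitemia, 2.5% hematocrit) incubated with compound 72 h at 37 C, 5% CO2. Parasite DNA detected by SYBR Green after lysis, overnight at room temperature; normalised to 0.29 uM artemisinin and DMSO.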

For the next experiment, the system named is ECU. In outline: as §1
The next experiment has as its system FAB9. Summed up:
as §1

For the next experiment, the system named is GB4. In outline:
as §1

A further experiment relates to HB3. In outline:
as §1

The next experiment deals with ICS. Summed up:
as §1

The test system of the next experiment is JCK. Summed up:
as §1

Another experiment concerns CP286. In outline: as §1
In another experiment the test system is CP291. Summed up: as §1
In another experiment the test system is CP297. In outline:
as §1

The subject of a further experiment is CP305. Summed up: as §1
For the next experiment, the system named is CP315. In outline:
as §1

Another experiment has as its system CP325. Summed up: as §1
The next experiment deals with CP329. In outline:
as §1

In a further experiment the test system is CP335. In outline:
as §1

A further experiment deals with DFO2036. In outline:
as §1

In the next experiment the test system is DIV14. Summed up: as §1
A further experiment deals with DIV17. In outline: as §1
For a further experiment, the system named is DIV30. In outline:
as §1

For another experiment, the system named is N140. Summed up:
as §1

The structures appear in SMILES notation. Records with an inconclusive call do not appear. Some structures have more than one record in an assay (separate samples or runs), and their calls can disagree. Calls of active or inactive are those of the source. The call rests on the fitted dose curve; in most records, active means well fitted inhibition curve with a large enough effect; inconclusive means small, poorly fitted or top-dose-only effect; inactive means flat fitted curve, though single readings scatter.
Potency means the concentration at half of the fitted maximal effect.

As for `CCCCC1C(=O)N(c2ccccc2)N(c2ccccc2)C1=O`, the Potency entry in the experiment on Dd2 and in the experiment on HB3 was “inactive” throughout. The Potency in the experiment on ECU was 8.91 µM (active) and inactive; with GB4 it was 12 µM (active); with ICS it was 11.2 µM (active). Also, the compound was called inactive with FAB9 and in the experiment with JCK.

On to `CCN(CC)CCNC(=O)c1ccc(N)cc1`, for which the result in the experiment with CP286, in the experiment with CP291, in the experiment on CP315, with CP325, in the experiment on CP329 and with DFO2036 was inactive. In addition, the outcome in the experiment with DIV30, in the experiment with FAB9 and in the experiment with JCK was inactive. Also, the Potency entry in the experiment on CP297, in the experiment on CP305, with CP335, with DIV14, in the experiment on DIV17 and in the experiment with Dd2 was “inactive” throughout. The Potency result with ECU, with GB4, in the experiment with HB3, with ICS and in the experiment on N140 was “inactive” throughout.

Turning to `CC1=C(/C=C/C(C)=C/C=C/C(C)=C/C(=O)Nc2ccc(O)cc2)C(C)(C)CCC1`, the Potency was 13.5 µM (active) in the experiment with CP297; 15.1 µM (active) in the experiment on CP305; 16.9 µM (active) with DIV14; 16.9 µM (active) in the experiment on DIV17; 11.2 µM (active) with Dd2; 10.7 µM (active) in the experiment on GB4. The Potency with HB3 is 11.2 µM (active); in the experiment with ICS, 11.2 µM (active); in the experiment on N140, 10 µM (active).

As for `CCN(CC)CCOC(=O)c1ccc(N)cc1`, the call in the experiment with CP286, with CP291, with CP315, in the experiment with CP325, in the experiment with CP329 and with DFO2036 was inactive. Further, the result with DIV30, with FAB9 and in the experiment on JCK was inactive. The Potency result in the experiment with CP297, in the experiment on CP305, in the experiment on CP335, with DIV14, in the experiment with DIV17 and with Dd2 was “inactive” each time. Moreover, the Potency result with ECU, in the experiment with GB4, in the experiment with HB3, with ICS and in the experiment on N140 was “inactive” in each case.

Regarding `CCOC(=O)O[C@]1(C(=O)OCCl)CC[C@@H]2[C@H]3CCC4=CC(=O)C=C[C@]4(C)[C@@H]3[C@@H](O)C[C@@]21C`, the compound was classed as inactive in the experiment on CP286, in the experiment on CP291, in the experiment with CP315, with CP325, with CP329 and in the experiment on DFO2036. Moreover, the compound was classed as inactive in the experiment on FAB9 and in the experiment with JCK. In the experiment on CP297, the Potency was 16.9 µM (active). Besides, the Potency entry with CP335, in the experiment on DIV14, in the experiment on DIV17, in the experiment with Dd2, with ECU and in the experiment with GB4 was “inactive” throughout. Besides, the Potency entry in the experiment with HB3, in the experiment on ICS and in the experiment with N140 was “inactive” throughout.

As to `CCN(CC)C(=O)c1ccc(O)c(OC)c1`, the call in the experiment with CP286, with CP291, in the experiment with CP315, with CP325, with CP329 and in the experiment on DFO2036 was inactive. The outcome with DIV30, in the experiment on FAB9 and in the experiment on JCK was inactive. Besides, the Potency entry in the experiment on CP297, in the experiment on CP305, in the experiment with CP335, in the experiment with DIV14, in the experiment with DIV17 and in the experiment with Dd2 was “inactive” in each case. The Potency entry in the experiment on ECU, in the experiment with GB4, in the experiment on HB3, with ICS and with N140 was “inactive” throughout.

As to `O=C(O)c1cc(-c2ccccc2)nc2ccccc12`, the outcome in the experiment with CP286, in the experiment with CP291, in the experiment with CP315, in the experiment with CP325, with CP329 and with DFO2036 was inactive. The call in the experiment on DIV30, in the experiment on FAB9 and in the experiment with JCK was inactive. Moreover, the Potency result in the experiment on CP297, in the experiment with CP305, in the experiment on CP335, in the experiment with DIV14, in the experiment with DIV17 and in the experiment on Dd2 was “inactive” throughout. Also, the Potency result with ECU, in the experiment with GB4, in the experiment on HB3, with ICS and in the experiment with N140 was “inactive” each time.

Turning to `C[C@@H](O)[C@H]1C(=O)N2C(C(=O)O)=C(S[C@@H]3CN[C@H](C(=O)N(C)C)C3)[C@H](C)[C@H]12`, the compound was classed as inactive in the experiment with CP286, with CP291, in the experiment with CP315, in the experiment with CP325, with CP329 and in the experiment on DFO2036. In addition, the outcome with DIV30, with FAB9 and in the experiment with JCK was inactive. The Potency entry in the experiment on CP297, with CP305, with CP335, with DIV14, in the experiment on DIV17 and in the experiment on Dd2 was “inactive” each time. The Potency entry in the experiment on ECU, in the experiment with GB4, with HB3, with ICS and in the experiment on N140 was “inactive” in each case.

As for `O=C(O)c1c(Cl)c(Cl)c(Cl)c(Cl)c1-c1c2cc(I)c(=O)c(I)c-2oc2c(I)c(O)c(I)cc12`, the outcome in the experiment on CP286, with CP291, with CP315, in the experiment with CP325, in the experiment on CP329 and with DFO2036 was inactive. The outcome in the experiment with DIV30, in the experiment on FAB9 and in the experiment on JCK was inactive. Also, the Potency result with CP305, with CP335, with DIV14, in the experiment on DIV17, in the experiment on Dd2 and with ECU was “inactive” throughout. The Potency result in the experiment with GB4, with HB3, in the experiment with ICS and in the experiment on N140 was “inactive” throughout.

Turning to `CC(=O)O[C@]1(C(C)=O)CC[C@H]2[C@@H]3C=C(Cl)C4=CC(=O)[C@@H]5C[C@@H]5[C@]4(C)[C@H]3CC[C@@]21C`, the compound was classed as inactive with CP315, in the experiment with CP329, in the experiment with DFO2036, in the experiment on FAB9 and with JCK. The Potency result with Dd2, with ECU, in the experiment with HB3 and in the experiment on N140 was “inactive” each time. Besides, the Potency in the experiment on ICS is 12.6 µM (active).

`Clc1ccc(Cn2c(CN3CCCC3)nc3ccccc32)cc1`: the result in the experiment on CP286, with CP291, in the experiment with CP315, in the experiment on CP325, in the experiment with CP329 and with DFO2036 was inactive. Besides, the result in the experiment on FAB9 and in the experiment on JCK was inactive. Further, the Potency result with CP305, with CP335, in the experiment with Dd2, in the experiment on ECU, in the experiment on HB3 and with N140 was “inactive” each time.

Turning to `Cc1cccc(C)c1OCC(C)N` (stereo not given), the compound was called inactive in the experiment on CP286, in the experiment on CP315, with CP329, in the experiment on DFO2036, in the experiment with FAB9 and with JCK. Besides, the Potency entry with ECU, with HB3 and in the experiment with ICS was “inactive” in each case. Also, the Potency in the experiment with GB4 is 13.5 µM (active).

Turning to `CCCCCN(C)CCC(O)(P(=O)(O)O)P(=O)(O)O`, the result with CP286, with CP291, with CP315, in the experiment with CP325, in the experiment on CP329 and in the experiment with DFO2036 was inactive. Moreover, the call with DIV30, with FAB9 and with JCK was inactive. Moreover, the Potency entry with CP297, in the experiment on CP305, with CP335, with DIV14, in the experiment with DIV17 and in the experiment with Dd2 was “inactive” in each case. Besides, the Potency result in the experiment on ECU, in the experiment on GB4, in the experiment with HB3, in the experiment with ICS and with N140 was “inactive” throughout.

`CC(=O)c1ccc(S(=O)(=O)NC(=O)NC2CCCCC2)cc1`: the compound was called inactive in the experiment with CP286, in the experiment on CP291, in the experiment with CP315, in the experiment on CP325, in the experiment with CP329 and with DFO2036. Also, the outcome in the experiment with DIV30, in the experiment on FAB9 and with JCK was inactive. Moreover, the Potency result in the experiment with CP297, in the experiment on CP305, in the experiment with CP335, in the experiment with DIV14, with DIV17 and in the experiment with Dd2 was “inactive” each time. Moreover, the Potency entry in the experiment with ECU, with GB4, with HB3, in the experiment with ICS and in the experiment with N140 was “inactive” in each case.

As for `O=C1NC(=O)C(c2ccccc2)(c2ccccc2)N1`, the outcome in the experiment with CP286, in the experiment with CP291, in the experiment on CP325, in the experiment on CP329, in the experiment on DFO2036 and in the experiment with DIV30 was inactive. Further, the compound was called inactive with FAB9 and in the experiment with JCK. Also, the Potency result in the experiment with CP297, in the experiment on CP305, with CP335, with DIV14, with DIV17 and in the experiment with Dd2 was “inactive” in each case. The Potency entry with ECU, in the experiment with GB4, in the experiment with HB3, in the experiment on ICS and in the experiment on N140 was “inactive” each time.

Take `COc1ccc(Cc2nccc3cc(OC)c(OC)cc23)cc1OC`: the compound was classed as inactive in the experiment with CP286, in the experiment on CP291, with CP315, with CP325, in the experiment with CP329 and with DFO2036. Moreover, the outcome in the experiment with DIV30, with FAB9 and with JCK was inactive. For the same compound, the Potency entry in the experiment with CP297, in the experiment on CP305, in the experiment on CP335, in the experiment on DIV14, with DIV17 and with Dd2 was “inactive” throughout. Also, the Potency entry in the experiment with ECU, in the experiment on GB4, in the experiment with HB3, in the experiment with ICS and in the experiment with N140 was “inactive” throughout.

In the case of `CC(=O)N[C@@H](CS)C(=O)O`, the outcome in the experiment on CP286, in the experiment on CP291, in the experiment with CP315, with CP325, in the experiment on CP329 and with DFO2036 was inactive. The compound was classed as inactive in the experiment with DIV30, with FAB9 and in the experiment on JCK. Besides, the Potency result in the experiment on CP297, with CP305, in the experiment with CP335, with DIV14, in the experiment with DIV17 and with Dd2 was “inactive” throughout. Besides, the Potency entry in the experiment with ECU, in the experiment with GB4, in the experiment with HB3, with ICS and in the experiment on N140 was “inactive” each time.

For `COCCCCC(=NOCCN)c1ccc(C(F)(F)F)cc1`, the compound was classed as inactive in the experiment on CP315. Besides, the Potency is 6.75 µM (active) with DIV14, 6.75 µM (active) in the experiment on DIV17 and 5.36 µM (active) in the experiment with GB4.
